One assay concerns the target T1, GST-Nv-NF-kB (Ser allele) (Nematostella vectensis, UniProt A7UNT2 2-411).
T1 sequence: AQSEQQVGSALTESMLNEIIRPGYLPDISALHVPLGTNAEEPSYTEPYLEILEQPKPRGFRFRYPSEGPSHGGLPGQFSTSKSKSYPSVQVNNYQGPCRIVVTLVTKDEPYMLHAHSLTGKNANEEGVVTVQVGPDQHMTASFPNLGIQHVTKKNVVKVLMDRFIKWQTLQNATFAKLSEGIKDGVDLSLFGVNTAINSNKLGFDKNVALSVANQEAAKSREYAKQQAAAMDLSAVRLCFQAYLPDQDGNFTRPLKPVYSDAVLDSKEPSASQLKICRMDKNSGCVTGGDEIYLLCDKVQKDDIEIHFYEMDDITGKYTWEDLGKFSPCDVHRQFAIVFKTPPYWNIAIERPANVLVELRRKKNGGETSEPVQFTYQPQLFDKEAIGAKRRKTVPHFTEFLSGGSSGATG
The experiment in a line: protein-binding microarray (PBM); PBM: ~300 nM protein, 6 mM HEPES pH 7.8, 80 mM KCl, 0.5 mM EDTA, 0.5 mM EGTA, 6% glycerol, 35 ng/ul poly-dIdC, 1% milk, 1 h, room temperature; Ap Aiptasia and Nv Nematostella (sea anemones) / Co Capsaspora / Aq Amphimedon (sponge) / Dm Drosophila / Hu human; RHD is the Rel homology domain; high values mean tight binding. As to conditions: dsDNA, one strand shown.
“CCGATTAACATCACAGTCCCCCCTGATGTTAATCGGGTCTTGATTCGCTTGACGCTGCTG” showed a binding signal of 5.18 z-score.
Still for that read-out and setting: next, “CCGATTAACATCAAAAAGCCCCCTGATGTTAATCGGGTCTTGATTCGCTTGACGCTGCTG”: 7.92 z-score; “CCGATTAACATCAGAAATATCCCTGATGTTAATCGGGTCTTGATTCGCTTGACGCTGCTG”: 2.09 z-score.

The next assay concerns the target T2, GST-Co-NF-kB (Capsaspora owczarzaki, UniProt F1ARL5 200-546).
T2 sequence: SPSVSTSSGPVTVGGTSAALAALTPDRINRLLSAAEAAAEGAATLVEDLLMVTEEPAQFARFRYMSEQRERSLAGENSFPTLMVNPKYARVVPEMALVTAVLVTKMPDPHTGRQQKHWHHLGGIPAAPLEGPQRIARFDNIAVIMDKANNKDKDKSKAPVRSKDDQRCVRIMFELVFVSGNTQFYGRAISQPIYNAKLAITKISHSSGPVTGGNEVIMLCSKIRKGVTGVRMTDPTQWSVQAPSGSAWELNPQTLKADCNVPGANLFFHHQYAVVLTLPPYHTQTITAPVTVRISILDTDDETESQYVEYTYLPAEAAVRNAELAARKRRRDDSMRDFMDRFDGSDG
Described as above. The settings on record: dsDNA, one strand shown.
Take “CCGATTAACATCAGGGGAACGCATGATGTTAATCGGGTCTTGATTCGCTTGACGCTGCTG”: the binding signal amounted to 4.99 z-score.
Still for that read-out and setting: next, “CCGATTAACATCAGGGGGCTATATGATGTTAATCGGGTCTTGATTCGCTTGACGCTGCTG”: 1.85 z-score.
The same measure, in the same setting: to “CCGATTAACATCAAATTTCCCAGTGATGTTAATCGGGTCTTGATTCGCTTGACGCTGCTG” belongs 4.39 z-score.
As for “CCGATTAACATCAAAAAATCCCATGATGTTAATCGGGTCTTGATTCGCTTGACGCTGCTG”, the binding signal came out at 2.05 z-score.
Still for that read-out and setting: to “CCGATTAACATCAAAAATCCCAATGATGTTAATCGGGTCTTGATTCGCTTGACGCTGCTG” belongs 1.58 z-score.
Still for that read-out and setting: next, “CCGATTAACATCAAAAAAACCCCTGATGTTAATCGGGTCTTGATTCGCTTGACGCTGCTG”: 3.62 z-score; “CCGATTAACATCAGGGAATTTACTGATGTTAATCGGGTCTTGATTCGCTTGACGCTGCTG”: 3.89 z-score.
On the same count and under the same terms, next, “CCGATTAACATCAAGGGGGTACTTGATGTTAATCGGGTCTTGATTCGCTTGACGCTGCTG”: 2.92 z-score; “CCGATTAACATCAGGGGAGGGAATGATGTTAATCGGGTCTTGATTCGCTTGACGCTGCTG”: 5.53 z-score.
“CCGATTAACATCAGGGGATACACTGATGTTAATCGGGTCTTGATTCGCTTGACGCTGCTG” displayed a binding signal of 3.62 z-score.
Same read-out and setting: to “CCGATTAACATCAAGGGGGGGTGTGATGTTAATCGGGTCTTGATTCGCTTGACGCTGCTG” belongs 4.12 z-score.

These data come from PMC5700166.
